About 31,000 (8.9%) of roughly 350,000 compounds were called active. Another 15% or so got no clear call; they are omitted. Calls follow the shape of the dose curve; as a rule, active = well fitted inhibition curve with a large enough effect; inconclusive = small, poorly fitted or top-dose-only effect; inactive = no such curve, though single readings can be large or run the other way. This excerpt belongs to a sample that is enriched for actives.
molecular target: Histone-lysine N-methyltransferase EHMT2 (Homo sapiens) (UniProt Q96KQ7); test: qHTS Assay for Inhibitors of Histone Lysine Methyltransferase G9a; conditions: G9a H3K9 monomethylation, AlphaScreen, 2 h; series mostly up to 59 µM; activity, negative = inhibition: at the top concentration; also: nearly all actives have a fitted effect of over 75% in size
Source text: Methylated lysines, on the N-terminal tails of histone proteins serve as epigenetic markers to recruit factors that can then modify local chromatin structure to lead to functional consequences. G9a and other members of the SUV39 family of the SET domain-containing superfamily of histone lysine methyltransferases (HMT) have been identified to specifically methylate Lys9 of histone H3 (H3K9). G9a catalyzes the mono- and di-methylation of H3K9 in mammalian euchromatic regions, where the resulting H3K9me2 is indicative of transcriptional repression. […] The inhibition of G9a will result in transcriptional activation and work synergistically with DNA methyltransferase and histone deacetylase inhibitors, to kill cancer cells. This qHTS assay for identification of G9a inhibitors is a chemiluminescence based AlphaScreen (PerkinElmer). Methylation of biotinylated-histone peptide is measured through specific antibody-based detection, in conjunction with streptavidin-coated donor and anti-IgG antibody-coated acceptor beads. The method is particularly well suited for detection of inhibitors acting by the desired histone peptide competitive mechanism and is applicable to testing other HMTs. Although AlphaScreen has significant advantages with its utility in a variety of epigenetic target assays, the primary screening data provided in this deposition should be used with caution due to the prevalence of screening artifacts. An AlphaScreen counterscreen is highly recommended to be run against any putative actives to eliminate non specific artifacts. Alternatively, one can use other AlphaScreen assays in PubChem to filter out promiscuous hits. Quinn et al. A chemiluminescence-based method for identification of histone lysine methyltransferase inhibitors. Mol Biosyst 6(5): 782-8. 2010. PMID: 20567762 [2] Baell,Holloway. New substructure filters for removal of pan assay interference compounds (PAINS) from screening libraries and for their exclusion in bioassays. J Med Chem. 53(7):2719-40. 2010. PMID: 20131845 NIH Molecular Libraries Probe Production Network [MLPCN] NIH Chemical Genomics Center [NCGC] Structural Genomics Consortium (SGC) NIH Grant: 5U54 MH084681-02
To each well of a 1,536w plate, 2ul of HMT enzyme (final 20nM) were added, using a nanoliter dispenser. The G9a- and GLP-inhibitor BIX-01294 (CID: 25150857) are used as an intraplate control, with a 16-point titration in duplicate. A Kalypsys pin-tool transferred 23nl of library compound solution in DMSO to each well. Following a 15 min incubation of enzyme with compounds at room temperature, 1ul mixture of b-H3K9 peptide substrate (final 500nM) and SAM cofactor (final 20uM) were added. Reactions were allowed to proceed at room temperature for 2 hours. Methylated b-H3K9 peptide product was detected with 0.5 ug/mL rabbit polyclonal anti-monomethyl histone H3K9 antibody (Abcam Inc., Cambridge, MA) and 20 ug/mL each streptavidin-coated donor and anti-rabbit IgG acceptor AlphaScreen beads. Antibody and beads were added in a 1ul dispense, for a final volume of 4ul, and plates were incubated, protected from the light, for 10 min at room temperature. Microplates were then read on an EnVision multilabel plate reader using the 1,536 plate HTS AlphaScreen aperture (excitation time 80 ms, measurement time 240 ms).
% is scaled to controls: 0 for no effect and ±100 for the full control effect; potency is read from the fitted curve at half-maximal effect.

Histone-lysine N-methyltransferase EHMT2 (Homo sapiens), sequence (Q96KQ7 913-1193 limits assumed): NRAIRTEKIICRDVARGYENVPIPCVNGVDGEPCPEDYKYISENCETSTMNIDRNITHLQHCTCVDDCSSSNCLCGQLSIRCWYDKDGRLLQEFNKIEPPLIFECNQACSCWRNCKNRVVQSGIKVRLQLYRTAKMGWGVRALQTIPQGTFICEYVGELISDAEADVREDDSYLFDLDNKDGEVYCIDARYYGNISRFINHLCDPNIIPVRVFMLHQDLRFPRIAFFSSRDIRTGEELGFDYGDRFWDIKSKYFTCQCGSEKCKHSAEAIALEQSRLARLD

SMILES | activity, negative = inhibition | Potency
CCOC(=O)c1cc(-c2ccc(OC)c(S(=O)(=O)Nc3ccc(OC)cc3OC)c2)on1 | -24.5% (inactive) | –
O=C(NCc1ccco1)c1ccc([N+](=O)[O-])cc1Cl | 17.2% [at 102 µM] (inactive) | –
COc1ccc(C(=O)Nc2ccccc2C(=O)N/N=C/c2ccccc2OC)cc1 | 14.1% [at 0.501 µM] (inactive) | –
O=C(COC(=O)CCOc1ccccc1)Nc1cc(S(=O)(=O)N2CCCCC2)ccc1Cl | 4.58% [at 2.33 µM] (inactive) | –
C=CCSc1nc2c(c(=O)[nH]c(=O)n2C)n1Cc1ccccc1 | 30.7% [at 102 µM] (inactive) | –
CCOC(=O)C1CCCN(C(=O)c2ccc(C)c(S(=O)(=O)N3CCCCC3)c2)C1 (configuration not stated) | 38.4% [at 12.7 µM] (inactive) | –
CCN(CC)S(=O)(=O)c1ccc(N2CCCC2)c(NS(=O)(=O)c2cccs2)c1 | – | 28.2 µM (active)
O=C(CCn1c(=S)[nH]c2cc3c(cc2c1=O)OCO3)NCc1ccc(Cl)cc1 | 53.9% (inactive) | –
CN(C(=O)COC(=O)c1cc(=O)[nH]c2ccccc12)C1CCCCC1 | -20.6% [at 2.33 µM] (inactive) | –
COC(=O)CSc1nnc(NC(=O)CCc2ccccc2)s1 | 12.7% (inactive) | –
CC(=O)c1c(C)[nH]c(=S)c(C#N)c1-c1ccc(F)cc1 | – | 1.41 µM (active)
Cn1c(CC2Sc3ccccc3NC2=O)nnc1SCC(=O)c1ccc(Cl)cc1 (configuration not stated) | – | 14.1 µM (active)
CCc1ccccc1S(=O)(=O)Cc1ccc(C(=O)NCCc2ccccc2)o1 | 21.5% [at 102 µM] (inactive) | –
c1nc(COc2nsnc2N2CCOCC2)cs1 | 15.5% [at 2.33 µM] (inactive) | –
CCn1c2c(c(=O)n3ncc(C(=O)N4CCN(c5ccccc5)CC4)c13)CN(Cc1ccc(OC)cc1)CC2 | -14% (inactive) | –
COc1ccc(Cl)cc1C(=O)Nc1ccc(N(C)C(C)=O)cc1 | 23.8% (inactive) | –
Cc1ccc(OCc2n[nH]c(=S)n2-c2ccccc2)cc1 | – | 1.58 µM (active)
O=C(/C=C/Sc1ncn[nH]1)c1ccc(Cl)cc1 | – | 39.8 µM (active)
CCN(C(=O)CSc1ncnc2sccc12)c1c(N)n(Cc2ccccc2)c(=O)[nH]c1=O | -8.47% (inactive) | –
COc1ccc(CCNc2ncnc3c2nnn3Cc2ccccc2)cc1 | 5.34% [at 102 µM] (inactive) | –
O=C(CSc1ccccc1)Nc1cccc(S(=O)(=O)N2CCOCC2)c1 | 7.75% [at 12.7 µM] (inactive) | –

SMILES | activity, negative = inhibition | Potency
CC1CCCCC1NC(=O)CSc1nnc(N)s1 (configuration not stated) | 9.08% (inactive) | –
Cc1cc(C)c(S(=O)(=O)n2cc(C(C)C(N)C(=O)O)c3ccccc32)c(C)c1 (configuration not stated) | 11.6% [at 12.7 µM] (inactive) | –
Cc1ccc(CNC(=O)CCc2c(C)nc3c(c(C)nn3-c3ccccc3)c2C)cc1 | 1.65% (inactive) | –
CCOCCCNC(=O)c1c(NC(=O)Cc2coc3ccc(C)cc23)sc2c1CCC2 | -21.4% (inactive) | –
O=C(Nc1ccc2c(c1)OCO2)C1CC1(Cl)Cl (configuration not stated) | 2.4% [at 12.7 µM] (inactive) | –
N#Cc1cccc(NC(=O)CN2CCCCCC2)c1 | 12.8% [at 102 µM] (inactive) | –
Cc1ccc(Cl)cc1NC(=S)N(CCN(C)C)Cc1cccs1 | – | 39.8 µM (active)
CC(Oc1cc2oc(=O)c3c(c2cc1Cl)CCCC3)C(=O)NCc1ccncc1 (configuration not stated) | 5.02% [at 102 µM] (inactive) | –
Cc1occc1C(=O)NC1CCCN(Cc2ccc(CC(C)C)cc2)C1 (configuration not stated) | 0.764% [at 102 µM] (inactive) | –
Cc1ccnc(NC(=O)C(C)N2C(=O)c3ccccc3C2=O)c1 (configuration not stated) | 10.7% [at 102 µM] (inactive) | –
COc1cccc(N2CC(NC(=O)/C=C\c3ccccc3)CC2=O)c1 (configuration not stated) | 2.58% (inactive) | –
N#Cc1cccc(NC(=O)C2CCCN(C(=O)c3ccc(Cl)cc3)C2)c1 (configuration not stated) | 10.9% [at 12.7 µM] (inactive) | –
Cc1cc(=O)n2nc(N3CCCC(C(=O)NCc4cccc(Cl)c4)C3)sc2n1 (configuration not stated) | 14.8% [at 102 µM] (inactive) | –
Cc1ccc(-c2csc(NC(=O)C3=COCCO3)n2)cc1C | – | 56.2 µM (active)
NC(=O)c1ccc(Nc2ccc3nonc3c2[N+](=O)[O-])cc1 | – | 56.2 µM (active)
CCN1CCN(c2ccc([N+](=O)[O-])cc2C(=O)c2ccc(Cl)cc2)CC1 | 36.3% [at 0.501 µM] (inactive) | –
O=C1c2cccc3cccc(c23)C(=O)N1c1cccc(O)c1 | 21.1% [at 2.33 µM] (inactive) | –
O=C(Nc1cccc(-c2nc3ccccc3o2)c1)c1cccc(Br)c1 | -4.65% (inactive) | –
NC(=O)C[C@@H]1NC(=O)CNC(=O)c2cc([N+](=O)[O-])cc(I)c2NCCC(C(N)=O)NC1=O (some centres not stated) | – | 11.2 µM (active)
O=C(CSc1nnc(N2CCOCC2)n1-c1cccc(F)c1)N1CCN(c2ccccn2)CC1 | -9.34% [at 12.7 µM] (inactive) | –
O=C(Nc1ccc(Cl)cc1)Nc1ccc(C(=O)N2CCOCC2)cc1 | 9.93% [at 102 µM] (inactive) | –

SMILES | activity, negative = inhibition | Potency
C=CCOc1ccc(/C=C2/C(=O)ON=C2C)cc1OCC | – | 44.7 µM (active)
COc1ccc(NS(=O)(=O)c2ccc(F)cc2F)cn1 | 9.65% [at 102 µM] (inactive) | –
Cc1ccc(-c2cc(C(=O)NC3CCN(Cc4ccccc4)CC3)c3ccccc3n2)cc1 | 20.7% (inactive) | –
Cc1ccc2nc(/C(C#N)=C/c3ccccc3F)[nH]c2c1 | 4.4% (inactive) | –
CCCc1nnc(NC(=O)c2cccs2)s1 | -0.387% [at 12.7 µM] (inactive) | –
CC(C)c1ccc(NC(=O)CN(C)S(=O)(=O)c2ccc3c(c2)c(=O)n(C)c(=O)n3C)cc1 | -40.7% (inactive) | –
NS(=O)(=O)c1ccc(Nc2nc(-c3ccccc3)cs2)cc1 | – | 44.7 µM (active)
Cc1nnc(NC(=O)C(c2ccccc2)c2ccccc2)s1 | 14.6% [at 102 µM] (inactive) | –
O=C(CSC(=S)N1CCOCC1)c1cc(Br)cc(Br)c1O | – | 79.4 µM (active)
COC(=O)c1ccc(Cn2c(SCC(=O)N(C)c3ccccc3)nc3ccccc32)cc1 | -1.12% [at 12.7 µM] (inactive) | –
CCc1ccc(S(=O)(=O)n2ccnc2)cc1 | 1.45% (inactive) | –
CCOC(=O)c1c(C)[nH]c(CCC(=O)Nc2ccc(OC)c(OC)c2)c1C | 12% (inactive) | –
CCS(=O)(=O)N1CCc2cc(C(=O)NCc3ccc(C)cc3)ccc21 | -2.49% (inactive) | –
Cc1cccc(N2CCN(C(=O)c3ccc(Nc4nc5ccccc5n5nnnc45)cc3)CC2)c1C | 8.07% (inactive) | –
O=C(NC1CCCCCC1)C1CCN(C(=O)c2ccc(Cl)cc2)CC1 | 6.11% [at 12.7 µM] (inactive) | –
CCOC(=O)c1oc2c(CN3CCN(C)CC3)c(O)ccc2c(=O)c1-c1ccc(Br)cc1 | -3.73% (inactive) | –
COc1ccccc1Cn1c(=S)[nH]c2cc(C(=O)N3CCN(C)CC3)ccc2c1=O | 19.2% (inactive) | –
CC(C)(C)OC(=O)N1CCC(c2c(C(=O)N3CCN(c4cccc(Cl)c4)CC3)cnn2-c2cccc(Cl)c2)CC1 | -27.2% (inactive) | –
CC(=O)c1cccc(OCc2cc(C(=O)NC(C)Cc3cccnc3)no2)c1 (configuration not stated) | 10.3% [at 102 µM] (inactive) | –
Cc1ccc2nc3c(cc(C(=O)NC4CCCCC4)c(=N)n3C(C)C)c(=O)n2c1 | 3.7% (inactive) | –

Source: PubChem BioAssay AID504332 (National Center for Advancing Translational Sciences (NCATS), 2011)
